# From PubChem BioAssay (NCI)
# About 83,000 compounds went through this panel and 20% of them were active in at least one assay; those are over-represented in the sample as a whole.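 Values shown are percent growth following 48 h exposure of cells in 96-well plates to a single concentration of compound; below 10 was considered active.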 Values without a mark were called inactive. Calls of active or inactive are those of the source.
# Tested on: NCI-H522 lung
# Assay: NCI-60 one-dose screen, 48 h (100 = growth as untreated, 0 = no growth, -100 = all killed)
# Conditions: 10 µM unless noted
row,Structure (SMILES),growth
1,COc1cccc(/C=C2\Oc3cc(OCCN4CCCC4)ccc3C2=O)c1,94.5%
2,COc1ccc(-c2nc3ccc(-c4nc5ccc(N6CCN(c7ccncc7)CC6)cc5[nH]4)cc3[nH]2)cc1OC,-58% (active)
3,Cc1ccc(C2=NN3C(C2)c2cc(Br)ccc2OC32CCN(Cc3ccccc3)CC2)o1 (centres undefined),89.1%
4,COc1cc2c(cc1-c1c(C)noc1C)ncc1nc(-c3ccccn3)n([C@H](C)COC(F)F)c12,29.3%
5,Cc1oc(-c2ccc(Cl)cc2Cl)cc1C(=O)Nc1nccs1,89.7%
6,COc1ccc2c(c1)c(-c1nonc1-c1cn(C)c3ccccc13)cn2C,9.96% (active)
7,COC(=O)c1ccc(NC(=O)c2ccc(-c3cccc([N+](=O)[O-])c3)o2)cc1,94.2%
8,COc1cccc(C2=NN3C(C2)c2cc(Br)cc(OC)c2OC32CCN(Cc3ccccc3)CC2)c1 (centres undefined),96.2%
9,O=C1c2cc3c(cc2-c2c1c1cc(F)c(F)cc1c(=O)n2CCCn1ccnc1)OCO3,-26.9% (active)
10,Cc1ccc2c(C(C[N+](=O)[O-])c3ccccc3F)c(-c3ccccc3)[nH]c2c1 (centres undefined),-17.2% (active)
11,Cc1ccccc1COc1ccc(-c2onc(C)c2-c2ccc(Cl)cc2)cc1,25.5%
12,COC[C@H](C)n1c(C2CCOCC2)nc2cnc3cc(-c4c(C)noc4C)c(OC)cc3c21,34.4%
13,C#CCOc1ccc2ncnc(NCc3cccc(NC(=O)CCl)c3)c2c1,-62.8% [8.25 µM] (active)
14,COc1cc(-c2nn(C)nc2-c2cc3ccccc3s2)cc(OC)c1OC,0.184% (active)
15,O=C1NC(=S)N[C@H]1CC(=O)n1cnc2ccccc21,98.4%
16,O=S(=O)(Nc1ccc(I)cc1F)c1ccc(-c2cnc(C3CC3)o2)cc1,31.2%
17,CC[C@@H](C(=O)[C@@H](C)[C@@H](O)[C@H](C)[C@@H]1O[C@@H]([C@@H](CC)C(=O)O)CC[C@@H]1C)[C@H]1OC2(C=C[C@@H](O)[C@]3(CC[C@@](C)([C@H]4CC[C@](O)(CC)[C@H](C)O4)O3)O2)[C@H](C)C[C@@H]1C (some centres undefined),-54.6% (active)

row,Structure (SMILES),growth
1,CCOC(=O)c1csc(NC(=O)COc2cccc(/C=C3\CSc4ccccc4C3=O)c2)n1,-39.2% (active)
2,CN1CCN(c2ccc3nc(-c4ccc(OCCCCN5CCN(CCCCN6C(=O)c7cccc8cccc(c78)C6=O)CC5)cc4)[nH]c3c2)CC1,65%
3,Cc1ncc(C(=O)Nc2ccc(CN3CCN(C)CC3)c(C(F)(F)F)c2)cc1C#Cc1cnc2cccnn12,-18.9% (active)
4,Cc1nc2c3c(-c4ccccc4)c(-c4ccccc4)oc3ncn2n1,80.8%
5,O=C(N/N=C/c1ccccc1O)c1ccccc1Nc1ccnc(C(F)(F)F)c1,24%
6,COC(=O)[C@]12CCC(C)(C)C[C@H]1[C@H]1C(=O)C[C@@H]3[C@@]4(C)c5c([nH]c6ccccc6c5=O)C(C)(C)[C@@H]4CC[C@@]3(C)[C@]1(C)CC2,45.1%
7,COc1ccc(-c2n[nH]nc2-c2csc3ccccc23)cc1OC,7.11% (active)
8,O=C1c2ccccc2C(=O)c2c(N=Nc3[nH]c(=S)[nH]c3O)cccc21,-6.34% (active)
9,Cn1c(NCCc2ccc(O)c(O)c2)nc2c1c(=O)n(Cc1ccc(Br)cc1)c(=O)n2C,-26.6% (active)
10,Cc1ccc(/C=C2\SC(=S)N(CC(=O)NCCCN3CCOCC3)C2=O)cc1,90.5%
11,Cc1ccc(C2Oc3ccccc3C3CC(c4cccs4)=NN32)cc1 (centres undefined),88.7%
12,C=CC(=O)Nc1cccc(-c2nc(SC)nc(NCCc3ccc(OC)c(OC)c3)c2C#N)c1,39.2%
13,Cc1nc(/N=C(\N)NC(=O)Nc2cccc([N+](=O)[O-])c2)sc1C,49.2%
14,COc1ccc(-n2nc(C)c3c(Nc4ccc(NC(=O)Nc5ccc(Cl)c(C(F)(F)F)c5)cc4)ncnc32)cc1,-18.4% (active)
15,O=C(/C=C/c1cccc([N+](=O)[O-])c1)c1ccc(O)c(CN2CCN(c3cc4c(cc3F)c(=O)c(C(=O)O)cn4C3CC3)CC2)c1,16.3%
16,CCC([N+](=O)[O-])S(=O)(=O)c1ccc(C)cc1 (centres undefined),89.3%
17,Cc1cn2c(/C=C3/C(=O)Nc4c3ccc3ccccc43)c(C(F)(F)F)nc2s1,5.27% (active)
